The campaign covered roughly 6,200 compounds. About 4,800 (77%) were called active.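 Rule for the calls: active = mean inhibition at 8 µM reaching about 37%, which flags the compound as non-specific (limit read from the data); inactive = the rest.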 So high a share suggests a set chosen from earlier hits. The list is a sample of the results.

This assay in a line: full-length luciferase signal inhibition, confirmation, counter-screen for Mdm2/MdmX interaction inhibitor project, cell-based, single concentration, SaOS-2 (AID 504607).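 Note: p53-null SaOS-2 cells with luciferase driven by a doxycycline-inducible promoter; compound on cells about two nights before reading with doxycycline added after day one.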 Particulars: SaOS-2 full-length luciferase counterscreen, luminescence; at 8 µM; hits give high values. A general note: Counterscreens check selectivity or assay interference.
With `COc1ccccc1-n1nnnc1S(=O)(=O)Cc1ccc(Cl)cc1`, the inhibition is 52.1% (active).

Take `Cc1cccc(CS(=O)(=O)c2ncc(Cl)c(C(=O)Nc3ccc(F)cc3)n2)c1`: the inhibition is 51.2% (active).

Consider `COc1cccc2sc(N(CCCN(C)C)C(=O)C(c3ccccc3)c3ccccc3)nc12`, for which the inhibition is 24.8% (inactive).

For `CN(NC(=O)c1ccccc1)c1nc2ccccc2nc1C(F)(F)F`, the inhibition is 68.8% (active).

Take `COc1ccc(C(=O)NC2CCCc3c2cnn3-c2cccc(C)c2C)c(OC)n1` (stereo not given): the inhibition was 54.8% (active).

On to `O=C(CCCN1C(=O)/C(=C/c2cccs2)SC1=S)Nc1ccc(O)cc1`, for which the inhibition is 43% (active).

Take `CC(=O)/C(=N\Nc1ccc(Cl)cc1Cl)Sc1cccc2cccnc12`: the inhibition is 19.1% (inactive).

Consider `CCN(CC)c1ccc(/C=N/Nc2nc(C)cc(C)n2)c(O)c1`, for which the inhibition is 38.6% (active).

For the molecule `CCCC(=O)Nc1nc2ccc(NC(=O)c3cccnc3)cc2s1`, the inhibition is 108% (active).

In the case of `Oc1c(CN2CCCC2)cc(COCc2ccccc2)c2cccnc12`, the inhibition was 32.2% (inactive).

For `O=C(CC(O)(C(F)(F)F)C(F)(F)F)Nc1ccc(Cl)c(Cl)c1`, the inhibition is 58.1% (active).

Regarding `CCCc1nc2c(c(=O)c3ccccc3n2C)c(=O)n1C1CCCCCC1`, the inhibition is 63.9% (active).

As for `Cc1nc(/N=C(\N)NC(=O)NC2CCCCC2)nc2ccccc12`, the inhibition is 34.4% (inactive).

Consider `O=C(Nc1ccccc1Cl)/C(Cl)=C(\Cl)S(=O)c1ccccc1` (stereo not given), for which the inhibition was 1.94% (inactive).

For `C=CCn1c(SCc2c(C)noc2C)nc2sc3c(c2c1=O)CCC(C)C3` (stereo not given), the inhibition is 52.9% (active).

`CCCCCCCCCCOC(=O)Cn1c(COc2cccc(OC)c2)[n+](C)c2ccccc21`: the inhibition is 31.2% (inactive).

Take `CCc1nc(C)cn1S(=O)(=O)c1cc([N+](=O)[O-])ccc1Cl`: the inhibition was 103% (active).

Turning to `CCOC(=O)c1c(-c2ccc(C)cc2C)csc1NC(=O)CSc1nnnn1C`, the inhibition was 73.6% (active).

Turning to `CC(=O)c1ccc(S(=O)(=O)N2CCN(C(=O)/C=C/c3ccc4ccccc4n3)CC2)cc1`, the inhibition is 46.9% (active).

With `CCOc1cc(/C=C/c2nc3ccccc3c(=O)[nH]2)cc(Br)c1OC`, the inhibition was 57.5% (active).

Turning to `CCNS(=O)(=O)c1ccc(NC(=O)Nc2cccc(C(F)(F)F)c2)cc1`, the inhibition is 53.4% (active).

For the molecule `O=C(NC(=S)Nc1ccc2oc(=O)ccc2c1)c1ccc(-c2cccc(Cl)c2Cl)o1`, the inhibition is 68.2% (active).

For `C=CCn1c(C)cc(C2=NNC(=NCC)SC2)c1C`, the inhibition was 24.4% (inactive).

As for `O=S(=O)([N-]c1nc2ccccc2nc1-[n+]1ccc(Cc2ccccc2)cc1)c1ccc(Br)s1`, the inhibition is 56.5% (active).

`NC(N)=N/N=C/c1ccc(OCc2ccc(Cl)cc2Cl)cc1`: the inhibition was 50.2% (active).

For the molecule `Cc1ccc(C(=O)Nc2sc(Cc3ccc4c(c3)OCO4)c(C)c2C(N)=O)cc1`, the inhibition was 89.9% (active).

Consider `CCCCCCCCCCOC(=O)Cn1c(COc2ccc(C)cc2)[n+](C)c2ccccc21`, for which the inhibition is 59.5% (active).

For `O=C(Nc1ccc(Cl)cc1)Nc1nnc(/C=C/c2ccccc2)s1`, the inhibition was 75.8% (active).

With `Cc1cccc(NC(=O)Nc2cccc(Oc3c(F)c(F)c(F)c(F)c3F)c2)c1`, the inhibition was 32.5% (inactive).

In the case of `CC(C)(C)Nc1nc(-c2ccccn2)nc2ccccc12`, the inhibition was 23.3% (inactive).

With `CCOC(=O)c1c(-c2cccc(C)c2)csc1NC(=O)c1c(-c2ccccc2)noc1C`, the inhibition was 52.8% (active).

`COc1cc(NC(=O)c2ccccc2NS(=O)(=O)c2ccc(Cl)s2)cc(OC)c1`: the inhibition is 40.5% (active).

With `CSc1nnc(NC(=O)c2nc(S(=O)(=O)Cc3ccc(C)cc3)ncc2Cl)s1`, the inhibition was 49.9% (active).

`O=C(/C=C/c1ccc(Cl)c([N+](=O)[O-])c1)c1cccnc1`: the inhibition is 67.5% (active).

Consider `Cc1ccc(-c2nn(C(C)(C)C)c3ncnc(N)c23)cc1`, for which the inhibition is 30.7% (inactive).

For the molecule `Cc1ccc2nc(-c3ccc(Br)cc3)cn2c1`, the inhibition was 133% (active).

On to `CCN1CCN(CCNC(=O)c2ccc(/C=C3/Sc4ccccc4N(Cc4cccc(C)c4)C3=O)cc2)CC1`, for which the inhibition is 27.6% (inactive).

With `Cc1ccc(-c2csc(NC3OC(=O)c4ccccc43)n2)cc1` (stereo not given), the inhibition is 23.7% (inactive).

For the molecule `COc1ccc(-c2nc(-c3ccccc3)no2)c(OC)c1`, the inhibition was 95.8% (active).

`COc1cccc(-c2nnc(NC(=O)c3ccc(S(=O)(=O)N(CC(C)C)CC(C)C)cc3)o2)c1`: the inhibition was 24.3% (inactive).

On to `CCOc1ccc(S(=O)(=O)Nc2cccc(C(=O)NCC3(N4CCCCC4)CCCCC3)c2)cc1`, for which the inhibition is 56.1% (active).

Turning to `CCSc1nsc(NC(=O)Nc2cccc(C(C)=O)c2)n1`, the inhibition is 41% (active).

On to `COc1cccc(CNC(=O)c2nnn(CC(=O)Nc3cc(Cl)ccc3C)c2N)c1`, for which the inhibition was 47.8% (active).

In the case of `COc1cc(NC(=O)c2cncc(-c3ccc(C#N)cc3)c2)cc(C(=O)Nc2cccc(C(F)(F)F)c2)c1`, the inhibition is 21.1% (inactive).

Turning to `Cc1cccc(-n2ncc(Cl)c(Cl)c2=O)c1`, the inhibition was 0.23% (inactive).

For the molecule `CCNC(=O)c1c(O)c2cccc3c2n(c1=O)CC3`, the inhibition is 22.6% (inactive).

On to `Cc1cccc(-n2c(C)cc(/C=N\NC(=O)c3cccs3)c2C)c1`, for which the inhibition is 178% (active).

As to `OCCCNc1nccc(-c2cc(Nc3cccc(Cl)c3)ncn2)n1`, the inhibition is 53.2% (active).

In the case of `CNC[C@H](CC1CCCCC1)NC[C@H](NCCC1CCCC1)[C@H](C)O`, the inhibition is 30.2% (inactive).

On to `CC[C@]1(C(=O)OC)[C@H]2C(=O)N(Cc3ccccc3)C(=O)[C@H]2[C@H]2CN=C(SCc3ccc(C#N)cc3)N21`, for which the inhibition is 54.6% (active).

As for `Cn1nc(-c2ccccc2)c(CSc2cccc(Cl)c2)c1Cl`, the inhibition is 51.5% (active).

On to `CC(=O)Nc1nc(C)c(-c2csc(Nc3ccc(S(N)(=O)=O)cc3)n2)s1`, for which the inhibition is 31.7% (inactive).

`Nc1nc(CC(=O)CSc2ccc(Cl)cc2)nc(Nc2ccc(F)cc2)n1`: the inhibition was 29.2% (inactive).

For `Cc1ccc(-c2nc3ccccc3[nH]2)cc1NC(=O)c1sc2ccccc2c1Cl`, the inhibition was 18.5% (inactive).

In the case of `C=CCn1c(C)cc(C(=O)CN2C(=O)c3ccccc3C2=O)c1C`, the inhibition is 103% (active).

As for `Cc1nnc(NC(=O)Nc2ccc(Cl)c(Cl)c2)s1`, the inhibition is 33.4% (inactive).

`COc1ccc2cc1Oc1ccc(cc1)C[C@H]1c3cc(c(OC)cc3CCN1C)Oc1c(O)c(OC)cc3c1[C@H](C2)N(C)CC3`: the inhibition is 51.1% (active).

In the case of `Cc1cc(C)c2[nH]c(=O)c(CN(Cc3ccccc3)C(=S)NCCCN(C)C)cc2c1`, the inhibition was 58.1% (active).

Take `N=c1n(CCc2ccccc2)c2ccccc2n1Cc1ccccc1F`: the inhibition is 69.7% (active).

As to `CC(=O)c1ccc(Oc2cc(C)nc(-n3nc(C)cc3C)n2)cc1`, the inhibition was 78.7% (active).

In the case of `CC1CCCCC1NC(=O)/C(C#N)=C/C=C/c1ccccc1[N+](=O)[O-]` (stereo not given), the inhibition was 57.2% (active).

As to `OCCNc1nc(Nc2ccc(Cl)c(Cl)c2)nc2ccccc12`, the inhibition is 24.3% (inactive).

Turning to `Fc1ccccc1/C=C1\CCCC2=C1Nc1ncnn1C2c1ccccc1F` (stereo not given), the inhibition was 3.26% (inactive).

As for `O=C1NC(Nc2nc3ccccc3s2)(C(F)(F)F)C(=O)N1C1CCCCC1` (stereo not given), the inhibition is 73.6% (active).

Turning to `FC(F)(F)c1ccc(CN2C[C@@H]3C(c4ccccc4)C4(c5ccccc5)CC3(C4)[C@H]2c2ccccc2)cc1` (stereo not given in full), the inhibition was 27.2% (inactive).

As for `Cc1oc2c(c1C(=O)N1CCOCC1)C(=O)c1ccccc1C2=O`, the inhibition is 56.8% (active).

`COc1cc(OC)c2c(-c3cccc(-c4cccc(N)c4)c3)cc(=O)oc2c1`: the inhibition was 50.1% (active).

Take `Nc1nonc1-c1nc2ccccc2n1Cc1ccc(F)cc1`: the inhibition is 71.9% (active).

Regarding `Clc1cccc(Cl)c1OCCOCCNCc1ccccc1`, the inhibition is 33% (inactive).

With `O=C1NC[C@@H](c2ccccc2)OC(=O)[C@H](Cc2ccc(F)cc2)CC/C=C/C[C@H]1CC(=O)N(CCO)Cc1ccccc1`, the inhibition is 79% (active).

As for `COc1ccccc1C1C2=C(COC2=O)Nc2cc3c(cc21)OCO3` (stereo not given), the inhibition is 90.3% (active).

Take `COc1c(C)c2c(c(O)c1C/C=C(\C)CCC(=O)O)C(=O)OC2`: the inhibition is 22.9% (inactive).

For the molecule `NC(=O)c1sc2nc3c(c(-c4ccccc4)c2c1N)CCC3`, the inhibition is 43.5% (active).

Consider `O=C(Nc1nc2ccc([N+](=O)[O-])cc2s1)c1ccc(S(=O)(=O)N2CCCc3ccccc32)cc1`, for which the inhibition is 20% (inactive).

As for `COC(=O)c1sc(-c2ccc(C(C)(C)C)cc2)cc1NC(=O)/C=C/C(=O)O`, the inhibition is 55.9% (active).

As to `COc1cc(NC(=O)c2[nH]cnc2C(N)=O)cc(C(=O)Nc2cccc(C(F)(F)F)c2)c1`, the inhibition was 50% (active).

As for `Cc1ccc(CS(=O)(=O)c2ncc(Cl)c(C(=O)Nc3nnc(C)s3)n2)cc1`, the inhibition is 50.9% (active).

Consider `Cc1cc(C(=O)COc2ccccc2[N+](=O)[O-])c(C)n1-c1cccc(S(=O)(=O)N2CCOCC2)c1`, for which the inhibition was 89.8% (active).

As for `CCCCNC(=O)C(C)N(CCN(C)C)C(=O)CCCCCN1C(=O)NC(c2ccc(Cl)cc2)C(C(=O)OCc2ccccc2)=C1C` (stereo not given), the inhibition was 27.8% (inactive).

Turning to `O=C(CSc1nc(Nc2ccccc2)nc(N2CCOCC2)n1)Nc1cc(Cl)ccc1O`, the inhibition is 65.1% (active).

Regarding `COc1ccc(OC)c(C2C3=C(N=c4s/c(=C\c5cccc(O)c5)c(=O)n42)c2ccccc2CC3)c1` (stereo not given), the inhibition was 41.8% (active).

For the molecule `O=C(NCC#CCSc1nnc(-c2cccc3ccccc23)o1)c1cccs1`, the inhibition was 22.6% (inactive).

With `COc1ccc(/C=C2\SC(=S)N(CCC(=O)Nc3ccccn3)C2=O)cc1OC`, the inhibition was 72.7% (active).

As to `Oc1ccccc1N1CCN(c2ncnc3sc(-c4ccccc4)cc23)CC1`, the inhibition was 58.6% (active).

For `O=C(CCCN1C(=O)/C(=C\c2ccco2)SC1=S)Nc1cccc2ccccc12`, the inhibition was 28.5% (inactive).

Broadly, the inhibition is the relative decrease from the control value, in per cent.

The values above are taken from PubChem BioAssay AID504607 (Sanford-Burnham Center for Chemical Genomics, 2011).
